Compound activity deposited in PubChem BioAssay by National Center for Advancing Translational Sciences (NCATS).
This is a sample that favours compounds with a hit; in the whole collection about 12% have one here.
AmpC inh no detg: blocks E. coli AmpC beta-lactamase in detergent-free assay; AmpC nitrocefin hydrolysis, absorbance 480 nm, 0.0001% Triton; Potency, µM (series often up to 57.1 µM), without a hit: at the highest dose activity change, negative = inhibition, hits mostly inhibitors; 0.52% of 330,000 active; AID 485341;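 note: plate controls were no compound for no effect and no enzyme for full effect; nearly all actives have a fitted effect of over 20% in size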
Target sequence (P00811 whole entry, looked up): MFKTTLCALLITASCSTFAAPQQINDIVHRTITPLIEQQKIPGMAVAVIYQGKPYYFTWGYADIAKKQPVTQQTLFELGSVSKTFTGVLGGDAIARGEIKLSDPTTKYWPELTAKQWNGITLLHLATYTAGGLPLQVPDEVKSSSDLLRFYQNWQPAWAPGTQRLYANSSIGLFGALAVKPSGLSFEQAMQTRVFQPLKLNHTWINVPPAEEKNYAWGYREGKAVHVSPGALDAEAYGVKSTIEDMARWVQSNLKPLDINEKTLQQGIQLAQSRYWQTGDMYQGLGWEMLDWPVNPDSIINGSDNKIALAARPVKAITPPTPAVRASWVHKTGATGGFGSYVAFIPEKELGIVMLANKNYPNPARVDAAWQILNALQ
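20 mM phosphate pH 7.0 + 0.01% (detergent screen) or 0.0001% Triton X-100; 5.3 nM AmpC reagent; cpd preinc 15 min RT; nitrocefin (800 uM stock) to start; A480 q20 s × 4 min; Activity was normalised to no-enzyme and no-compound control wells.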
Pf growth 96h: P. falciparum growth inhibition at 96 hours; 6.9% of 320,000 active; Potency, µM (titrated, usually from 28.7 µM), inactives show at the highest dose activity change, negative = inhibition, hits mostly inhibitors; P. falciparum luciferase reporter growth, 96 h; note: % is set by controls: 0 for no effect and ±100 for the full control effect
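96 h incubation, 37 C, 5% CO2, of luciferase-reporter P. falciparum-infected RBCs (2% hematocrit, 0.05% parasitemia final) with test compounds; endpoint luminescence.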
SARS PLP yeast: inhibitors of SARS-CoV papain-like protease in yeast | AID 485353 | S. cerevisiae expressing SARS-CoV PLpro, growth rescue | 0.19% of 330,000 active | Potency, µM (series often up to 32.9 µM), without a hit: at the top dose activity, positive = growth rescue, usual class: activators; calls by dose curve; note: 0% is about no effect; nearly all actives have a fitted effect of over 55% in size
AmpC detergent: inhibitors of E. coli AmpC beta-lactamase with detergent | AmpC hydrolysis of nitrocefin, absorbance 480 nm, 0.01% Triton | Potency, µM (highest dose often 114 µM), inactives show at the top dose activity change, negative = inhibition, actives largely listed as inhibitors | 0.041% of 370,000 active;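 note: 0% = no-compound wells and -100% = no-enzyme wells; nearly all actives have a fitted effect of over 25% in size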
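AmpC (5.3 nM in the dispensed reagent) in 20 mM phosphate pH 7.0 with 0.01% (detergent screen) or 0.0001% Triton X-100 was preincubated with compounds for 15 min at room temperature. Nitrocefin was then added from an 800 uM solution, and hydrolysis was followed at 480 nm.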
Pf growth 48h: inhibits P. falciparum growth in the first generation, 48 h; P. falciparum luciferase growth in erythrocytes, 48 h; Potency, µM (highest dose often 28.7 µM), for the others: top-dose activity change, negative = inhibition, most hits filed as inhibitors; 5.9% of 310,000 active; note: % is set by controls: 0 for no effect and ±100 for the full control effect
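Read-out is firefly luciferase luminescence from an integrated reporter in P. falciparum, so falling signal marks reduced parasite growth. Infected erythrocytes were at 2% hematocrit and 0.1% parasitemia (final) in Albumax-supplemented RPMI 1640.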
Sm TGR inh: blocks Schistosoma mansoni thioredoxin glutathione reductase; Q962Y6; purified TGR, DTNB reduction, TNB absorbance 405 nm; Potency, µM (titrated, usually from 114 µM), for inactives: at the top dose activity change, negative = inhibition, actives largely listed as inhibitors; 3% of 360,000 active; AID 485364; note: % is set by controls: 0 for no effect and ±100 for the full control effect; nearly all actives have a fitted effect of over 60% in size
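TGR 20 nM + NADPH 100 uM (dispensed conc.), cpd preinc 15 min RT; start with NADPH (500 uM addition) then DTNB (15 mM addition). Kinetic TNB absorbance, 405 nm filter. Four-parameter Hill fit across titration.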
Numbers without * were called inactive; i = inactive; u = inconclusive; x = not tested or not shown; [ ] = dose if it differs, or a comment. Unless noted, calls come from the whole dose curve; as a rule, active = well fitted curve in the direction sought with a large enough effect; inconclusive = small, poorly fitted or top-dose-only effect, or another doubt; inactive = no such curve, though single readings can be large; an effect the other way counts as inactive or inconclusive. Potency is the fitted concentration of half-maximal effect.

SMILES | AmpC inh no detg | Pf growth 96h | SARS PLP yeast | AmpC detergent | Pf growth 48h | Sm TGR inh
CCCNC(=O)COC(=O)/C(C#N)=C/c1cc(C)n(CCC)c1C | 0% | u | 2% | 3% | -13% | 5%
O=C1NC(Cc2c[nH]c3ccccc23)C(=O)N1Cc1ccc(CN2C(=O)NC(Cc3c[nH]c4ccccc34)C2=O)cc1 (centres undefined) | 7% | -19% | 1% | -5% | 5.2µM* | 21%
COc1ccc(C2C(=O)N(C3CCC(C)CC3)CC(=O)N2CCc2ccccc2)cc1OC (centres undefined) | x | x | x | -2% | x | 6%
Cc1ccc(Cl)cc1N(C)C(=O)c1cc2c(Cl)nc3ccccc3c2s1 | x | x | x | 4% | x | 19%
CCCC(=O)Nc1ccc2nc(SCC(=O)Nc3ccc(N4CCOCC4)c(Cl)c3)sc2c1 | -9% | u | -2% | -7% | u | 8%
Oc1ccc(CNCc2ccc3c(c2)OCO3)c2cccnc12 | -15% | u | 4% | -9% | 8.3µM* | 5.6µM*
O=C(NCc1ccccc1)C(=O)NCC(c1cccs1)S(=O)(=O)c1cccs1 (centres undefined) | x | x | x | -1% | x | u
NCC12CC3CC(C1)CC(c1ccc(Cl)cc1)(C3)C2 | 53% | 18% | -4% | 0% | u | 6%
CCOc1ccc2nc(NC(NC(C)=O)(C(=O)OC)C(F)(F)F)sc2c1 (centres undefined) | 4% | 7.4µM* | 3% | -12% | 5% | 8%
Cc1nn(C)c(C)c1CN(C)C(=O)c1cc2n(n1)C(C(F)(F)F)CC(c1cccs1)N2 (centres undefined) | 160% | 9.3µM* | 5% | -2% | u | 0%
CN(C(=O)COC(=O)c1c2c(nc3ccccc13)CCCC2)c1c(N)n(Cc2ccccc2)c(=O)[nH]c1=O | 57% | 8.3µM* | -10% | -21% | 13µM* | 0%
CCOc1ccccc1C1CC(c2cccs2)=NN1S(C)(=O)=O (centres undefined) | -2% | -9%[5.75 µM] | 0% | -1% | -9% | 4µM*
O=C(NC1CCCC1)c1ccc2c(=O)n(Cc3ccccc3)c(SCc3ccccc3)nc2c1 | x | x | x | 3% | x | 0%
O=C(CCNS(=O)(=O)c1ccccc1F)N1CCN(C(c2ccccc2)c2ccccc2)CC1 | 62% | u | 3% | 0% | 13µM* | -31%
Cc1ccc(C2=NNC(c3cccc(F)c3)S2)cc1 (centres undefined) | -30% | 12µM* | -1% | u | i | 0%
CCC(=O)N1c2ccccc2C(C)(c2ccccc2)CC1(C)C (centres undefined) | x | x | x | -1% | x | 2%
O=S(=O)(c1ccccc1OC(F)(F)F)N1CCN(c2ccnc3cc(Cl)ccc23)CC1 | 2% | 2.3µM* | -14% | -14% | 9.3µM* | 9%
Cc1ccc(C(=O)/C=C/Nc2cccc([N+](=O)[O-])c2)o1 | -25% | u | 18% | u | 208% | 3%
C=C(C)CNC(=S)N/N=C1\CCCCc2ccccc21 | -15% | 15µM* | -55% | -11% | u | -2%
O=C(CSc1nnc(NC(=O)c2ccccc2C(=O)O)s1)Nc1ccccc1Cl | -19% | 13µM* | -1% | -6% | -27% | -7%
CCOc1cccc(NCc2cc3c(C(C)(C)C)nn(-c4ccccc4)c3[nH]c2=O)c1 | -20% | x | -6% | -5% | u | -6%
COc1ccccc1C(=O)NC(=O)Nc1nc(-c2ccccc2)cc(C(F)(F)F)n1 | -11% | 3.7µM* | 2% | -4% | 3.7µM* | 8%
O=C(NCCCNCc1ccccc1)c1ccncc1 | -17% | u | -3% | u | -2% | 0%
CN1C2CCC1/C(=C\c1ccc(F)cc1)C(=O)/C2=C/c1ccc(F)cc1 | -15% | -3% | -15% | -5% | 0.83µM* | -11%
CC#CC(=O)N1CCC(C(=O)Nc2ccc(Oc3ccccc3)nc2)CC1 | 28% | u | -5% | 3% | -7% | 1%
SMILES | AmpC inh no detg | Pf growth 96h | SARS PLP yeast | AmpC detergent | Pf growth 48h | Sm TGR inh
O=C(c1cccc(Cl)c1)C1CCCN(S(=O)(=O)c2ccccc2)C1 (centres undefined) | 31% | -6% | -2% | 5% | u | -23%
O=C(Nc1nc2ccccc2[nH]1)c1cccs1 | 20% | 0.47µM* | -6% | 2% | 374% | 1%
CCNc1ncnc2c1cnn2C | -17% | u | -2% | 3% | -2% | -4%
CCCN(CCC)C(=O)Cn1c(=O)n(-c2ccc(Cl)c(Cl)c2)c(=O)c2c(C)c(C(=O)N(C)C)sc21 | x | x | x | -7% | x | 0%
CC(=O)Nc1cccc(NC(=O)C(=O)NCC(c2ccco2)N2CCc3ccccc32)c1 (centres undefined) | 6% | u | -1% | -17% | u | 1%
CCc1noc(C)c1C(=O)Nc1nc(-c2ccc(OC)c(OC)c2)cs1 | 96% | 10µM* | x | -17% | u | -7%
O=C(NCCc1ccccc1)c1ccc(Cl)c(S(=O)(=O)N2CCOCC2)c1 | -3% | 10µM* | -3% | 1% | u | -21%
CSc1ccc(NC(=O)NCCCN2CCC(Cc3ccccc3)CC2)cc1 | 77% | u | -4% | 1% | 8.3µM* | -4%
O=C(O)c1ccc(Cl)c(S(=O)(=O)N(Cc2ccccc2)c2ccc(Cl)cc2)c1 | -14% | -13% | 12% | 0% | -9% | 0%
O=C(OCC(=O)c1c[nH]c2ccccc12)c1cccc([N+](=O)[O-])c1 | -38% | 13µM* | -2% | 0% | 8.3µM* | -3%
